m-calpain inh – calpain II (pig) inhibition; actives 0.37% (n = 220,000); inhibition, % at 16 µM; purified calpain II, fluorogenic peptide substrate, 30 min;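 active = inhibition above about 50%, limit read from the data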
Bim-Mcl-1 – human Bim-Mcl-1 interaction inhibition | Q07820 | Bead-based flow cytometry, Bim peptide-Mcl-1 binding | inhibition, % at 10 µM | actives 0.1% (n = 190,000) | AID 1009; in the data active = inhibition above about 40%;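 note: 0% = no compound tracer wells and 100% = peptide blocker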
p47phox inh – blocks human p47phox regulatory protein of NADPH oxidases; P14598; p47phox/p22phox peptide binding, fluorescence polarization, 2 h; inhibition, % at 24.7 µM; actives 0.53% (n = 220,000); AID 1274;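 active = inhibition above about 30%, limit read from the data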;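 note: 0% = p47phox with labelled peptide and 100% = labelled peptide alone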
Mcl1-Bid inh – Mcl-1/Bid interaction inhibition | TR-FRET Mcl-1/Bid-Dy647 peptide binding, 1536-well | inhibition, % at 21.7 µM | Q07820 | actives 0.97% (n = 220,000);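 active = compounds that cut the binding signal by more than half at the single screening dose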;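 note: His-tagged Mcl-1 with europium anti-His antibody binding Bid BH3 peptide; 0% = Mcl-1 plus peptide wells and 100% = peptide-only wells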
Mcl1 Noxa PPI – Mcl-1/Noxa interaction inhibition | Q07820 | TR-FRET Mcl-1/Noxa peptide binding, 2 h | inhibition, % at 21.7 µM | actives 1.5% (n = 220,000) | AID 1022;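 active = compounds that cut the protein-peptide binding signal by more than 50% relative to plate controls in a single-dose test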;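 note: His-tagged Mcl-1 with rhodamine Noxa BH3 peptide and terbium anti-His antibody; 0% = Mcl-1 plus Noxa peptide wells and 100% = peptide-only wells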
14-3-3 Bad PPI – disrupts binding of bovine 14-3-3 zeta to phospho-Bad peptide | TR-FRET 14-3-3zeta/Dy647-pBad peptide displacement, 1 h | actives 0.71% (n = 220,000) | inhibition, % at 21.7 µM;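 active = inhibition above about 70%, limit read from the data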;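 note: 0% = full 14-3-3 plus peptide FRET controls and 100% = background without 14-3-3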
Target sequence (P63103 whole entry, looked up): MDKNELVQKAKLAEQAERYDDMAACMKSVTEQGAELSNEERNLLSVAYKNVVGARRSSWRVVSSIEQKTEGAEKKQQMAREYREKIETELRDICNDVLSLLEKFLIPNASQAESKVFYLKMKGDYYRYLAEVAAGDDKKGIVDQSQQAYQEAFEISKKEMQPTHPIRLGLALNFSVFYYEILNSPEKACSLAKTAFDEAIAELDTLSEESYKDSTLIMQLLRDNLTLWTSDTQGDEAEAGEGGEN
An asterisk follows results filed as active; i = inactive; nt = no result shown; + = active, no number; [ ] = remark or other dose. The list is not random: actives were taken first. Their share in the collection is about 3.4%.

SMILES	m-calpain inh	Bim-Mcl-1	p47phox inh	Mcl1-Bid inh	Mcl1 Noxa PPI	14-3-3 Bad PPI
CCOc1ccc(NS(=O)(=O)c2ccc(NC(=S)NC(=O)CC(C)C)cc2)cc1	52*	-1	-11	-20	16	-17
CCOc1ccc(N/C(=C(/C(Cl)=C(Cl)Cl)[N+](=O)[O-])n2cncn2)cc1	i	6	-11	77*	38	67
Cn1c(=O)c(C(=O)NCCO)c(O)c2ccccc21	9	-11	-2	8	-42	6
CCOc1ccc(NC(=S)N2CCN(CCN3C(=O)c4cccc5cccc(c45)C3=O)CC2)cc1	-8	-1	28	26	27	9
O=C(/C=C/c1ccc(Br)cc1)c1ccc(NC2=NCCCS2)cc1	-8	0	-14	8	49	6
O=C1NCCN1C(=O)N(c1ccccc1)c1ccccc1	-3	56*	6	-25	-14	-3
O=C(O)C1C2CCC(O2)C1C(=O)NCc1ccc(Cl)cc1 (stereo unspecified)	-9	0	-9	-55	6	7
CCCN1C(=O)/C(=c2\s/c(=C3\C=Cc4ccccc4N3CC)c(=O)n2-c2ccccc2)SC1=S	-11	0	70*	-26	0	1
COc1cc(C2C(C#N)=C(N)Oc3cc(O)ccc32)cc(OC)c1OC (stereo unspecified)	27	-2	-2	60*	21	-10
Cc1ccc(OCc2nnc(SCC(=O)NCc3ccco3)n2C)cc1	0	-2	-9	-32	-17	2
CC(C)CC1NC(=O)N(CC(=O)N2c3ccccc3NC(=O)C2(C)C)C1=O (stereo unspecified)	8	0	0	-29	82*	-10
CC(C)c1ccc(S(=O)(=O)N2CCN(CCC(=O)Nc3ccc(N(C)C)cc3)CC2)cc1	-13	0	-8	-33	72*	-3
CC(C)(C)C(=O)Nc1ccc(Sc2ccc([N+](=O)[O-])cc2)cc1	22	-4	3	17	2	0
CC(=O)c1ccc(NC(=O)Nc2ccc3c(c2)N(C)C(=O)CS3)cc1	-33	-2	-17	-19	61*	3
COc1ccc(O)c(/C=N/NC(=S)Nc2cccc(S(=O)(=O)N(C)C)c2)c1	-192	-3	-27	-69	34	2
CCOc1ccc(NC(=S)N2CCCN(Cc3cc(C)ccc3C)C2)cc1	-31	-6	-2	-36	-2	-14
Nc1cccc2nsnc12	-15	nt	-10	-75	7	-14
CC(C)(C)OC(=O)NCCCC[C@H](NC(=O)c1[nH]cnc1C(=O)Nc1ccccc1)C(=O)OC(C)(C)C	26	nt	-33	-54	-105	-13
COc1cc(NC(=O)c2cccs2)c(C(=O)OCC(=O)NCc2ccco2)cc1OC	-354	-3	-27	28	63*	7
CN(C)c1ccc(C(=O)/C=C/c2ccccc2)cc1	-3	0	-7	-24	2	-12
CC(=O)N1CCN(c2ccc(NCc3ccc(C)cc3)cc2)CC1	9	0	3	-11	53*	-5
O=C(Cc1ccc(S(=O)(=O)N2CCOCC2)s1)Nc1nc2c(s1)CCCC2	-35	0	-27	-59	71*	54
Cc1cc(C)n(-c2cccc(Cl)c2C#N)n1	-166	nt	1	-2	13	20
Fc1ccc(NC(=S)NCCc2ccc(Cl)cc2)cc1	10	0	-2	-17	22	-17
CCCNS(=O)(=O)c1ccc(CCC(=O)N2CCN(c3ccc(F)cc3)CC2)cc1	-10	-4	-8	-32	10	-29
COc1ccc(CN(C)CC(=O)NC(C)c2ccccc2)c(OC)c1 (stereo unspecified)	18	3	nt	56*	-24	13
N/C(=N\N=C\c1ccnc2ccccc12)SC1CC(=O)N(c2ccc(Br)cc2)C1=O (stereo unspecified)	-156	-3	-8	28	36	10
COc1ccc(C(=O)/C=C/C(=O)N(CC(=O)NC2CCCCC2)CC2CCCO2)c(O)c1 (stereo unspecified)	30	-6	-4	30	68*	4
Cc1cc(C)n(CC(=O)N2CCCC(C(=O)c3cccc(OC(C)C)c3)C2)n1 (stereo unspecified)	-5	-1	6	-65	-14	-2
CC(=O)Nc1ccc(N2CCN(c3ccc(C(F)(F)F)cn3)CC2)nc1	8	nt	-4	-16	-2	0

Screening results (PubChem)
